Molecules are shown by their SMILES. ± gives the standard deviation of the averaged measurements.

The record followed here is the supplement of paper PMC7380943.

For experiment [1], the system named is CLZ3 (HCA2 human fibroblast dual HR-NHEJ reporter). Kind of experiment: NHEJ repair efficiency (GFP+ cells) relative to control (log10 fold); higher = more non-homologous end joining. Particulars: 5 µM; doxycycline 0.5 ug/mL.
Experiment [2] has the same test system. Kind of experiment: HR repair efficiency (tdTomato+ cells) relative to control (log10 fold); higher = more homologous recombination. Particulars: 5 µM; doxycycline 0.5 ug/mL.
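Wherever HR repair efficiency (tdTomato+ cells) relative to control is given: compound given one day before doxycycline, which switches on I-SceI endonuclease expression to create double-strand breaks within the integrated reporter.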
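Wherever NHEJ repair efficiency (GFP+ cells) relative to control is given: compound given one day ahead of doxycycline, which switches on I-SceI endonuclease to cut the chromosomally integrated reporter and create DSBs.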

Turning to `O=C(/C=C/c1ccc(O)c(O)c1)OC1CC(OC(=O)/C=C/c2ccc(O)c(O)c2)(C(=O)O)CC(O)C1O` (centres undefined) [1,3-Dicaffeoylquinic Acid], the “NHEJ repair efficiency (log10)” value in experiment [1] was determined as 0.0818. Further, the “HR repair efficiency (log10)” value in experiment [2] is -0.0122.

`O=C(O)CC(O)(CC(=O)O)C(=O)O` [Citric Acid]: in experiment [1], the “NHEJ repair efficiency (log10)” value was -0.0431. Moreover, in experiment [2], the “HR repair efficiency (log10)” value was -0.109.

As to `O=C(/C=C/c1ccc(O)c(O)c1)O[C@H](Cc1ccc(O)c(O)c1)C(=O)O` [Rosmarinicacid], the “NHEJ repair efficiency (log10)” value in experiment [1] was -0.275. Also, the “HR repair efficiency (log10)” value in experiment [2] is -0.328.

Take `O=C1C[C@@H](c2ccc(O)cc2)Oc2cc(O)ccc21` [Liquiritigenin]: the “NHEJ repair efficiency (log10)” value in experiment [1] worked out at 0.037. In addition, in experiment [2], the “HR repair efficiency (log10)” value was 0.142.

Consider `COc1cc2c(c(OC)c1OC)-c1c(cc(OC)c(OC)c1OC)C[C@H](C)[C@H](C)C2` [Schisandrin A], for which the “NHEJ repair efficiency (log10)” value in experiment [1] is -0.121. The “HR repair efficiency (log10)” value in experiment [2] was -0.0756.

For the compound `COC(=O)C1=CO[C@@H](O[C@@H]2O[C@H](CO)[C@@H](O)[C@H](O)[C@H]2O)[C@@H]2C(CO)=CC[C@H]12` [Geniposide], the “NHEJ repair efficiency (log10)” value in experiment [1] was -0.0355. In experiment [2], the “HR repair efficiency (log10)” value was 0.172.

As for `C[C@@H]1O[C@@H](OC[C@H]2O[C@@H](OCCc3ccc(O)c(O)c3)[C@H](O)[C@@H](O)[C@@H]2O)[C@H](O)[C@H](O)[C@H]1O` [Forsythoside E], in experiment [1], the “NHEJ repair efficiency (log10)” value was -0.0418. The “HR repair efficiency (log10)” value in experiment [2] stood at 0.0386.

Take `C/C=C(/C)C(=O)O[C@H]1[C@@H](OC(=O)CC(C)C)c2c(ccc3ccc(=O)oc23)OC1(C)C` [Praeruptorin E]: the “NHEJ repair efficiency (log10)” value in experiment [1] was -0.0864. Moreover, the “HR repair efficiency (log10)” value in experiment [2] is -0.0529.

In the case of `COc1cc2c(c(O)c1OC)-c1c(cc(OC)c(OC)c1OC)C[C@@H](C)[C@@H](C)C2` [Schisanhenol], in experiment [1], the “NHEJ repair efficiency (log10)” value is -0.161. Further, in experiment [2], the “HR repair efficiency (log10)” value is -0.0391.

Turning to `O=C(CCc1ccc(O)cc1)c1c(O)cc(O)cc1O[C@@H]1OC(CO)[C@@H](O)[C@@H](O)C1O` (some centres undefined) [Phloridzin], in experiment [1], the “NHEJ repair efficiency (log10)” value is -0.0404 ± 0.071. The “HR repair efficiency (log10)” value in experiment [2] was 0.0182 ± 0.039.

Take `CC(CC(=O)C[C@@H](C)[C@H]1CC(=O)[C@@]2(C)C3=C(C(=O)C[C@]12C)[C@@]1(C)CCC(=O)C(C)(C)[C@@H]1C[C@@H]3O)C(=O)O` (some centres undefined) [Ganoderic Acid D]: the “NHEJ repair efficiency (log10)” value in experiment [1] was 0.113. In experiment [2], the “HR repair efficiency (log10)” value was -0.241.

`CCOC(=O)c1cc(O)c(O)c(O)c1` [Gallic Acid Ethyl Ester]: the “NHEJ repair efficiency (log10)” value in experiment [1] was determined as 0.018. The “HR repair efficiency (log10)” value in experiment [2] was determined as 0.00694.
